In the supplement of paper PMC11732987, “Enantioselective OTUD7B fragment discovery through chemoproteomics screening and high-throughput optimisation” (Communications Chemistry, 2025):

How the values were obtained:
Experiment in all cases: log2 ratio of Biotin-Ahx-Ub-VS probe labelling (fragment/DMSO); higher = less target engagement (more negative = stronger competition), active = hit call of the paper (q ≤ 0.05, log2 ratio ≤ -1)
Settings in all cases: compound concentration: 200 uM; treatment time: 3 h
OTUD6B = target: T1, OTUD6B (UniProt Q8N6M0)
T1 sequence (whole entry): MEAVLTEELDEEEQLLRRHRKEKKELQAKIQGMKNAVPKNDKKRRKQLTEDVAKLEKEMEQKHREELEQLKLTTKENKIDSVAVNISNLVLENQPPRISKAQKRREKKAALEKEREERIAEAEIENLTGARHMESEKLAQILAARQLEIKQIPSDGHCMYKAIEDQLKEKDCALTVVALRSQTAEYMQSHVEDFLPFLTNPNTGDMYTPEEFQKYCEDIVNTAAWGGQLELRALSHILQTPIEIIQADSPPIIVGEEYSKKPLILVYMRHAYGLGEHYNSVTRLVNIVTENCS
Outline: (§1)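 Global-median-normalised Spectronaut label-free quantities were compared by unpaired t-test, and values are average log2 ratios of fragment over vehicle. Only proteins with ≥2 unique peptides were used. HEK293T lysate (495 µg per sample) was treated in triplicate with fragment at 200 µM or vehicle for 3 h and then with Biotin-Ahx-Ub-VS at 0.5 µM final for 1 h. Labelled DUBs were then NeutrAvidin-enriched, digested with LysC and trypsin, and run by diaPASEF LC-MS/MS.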

OTUD7B = target: T2, OTUD7B (UniProt Q6GQQ9)
T2 sequence (whole entry): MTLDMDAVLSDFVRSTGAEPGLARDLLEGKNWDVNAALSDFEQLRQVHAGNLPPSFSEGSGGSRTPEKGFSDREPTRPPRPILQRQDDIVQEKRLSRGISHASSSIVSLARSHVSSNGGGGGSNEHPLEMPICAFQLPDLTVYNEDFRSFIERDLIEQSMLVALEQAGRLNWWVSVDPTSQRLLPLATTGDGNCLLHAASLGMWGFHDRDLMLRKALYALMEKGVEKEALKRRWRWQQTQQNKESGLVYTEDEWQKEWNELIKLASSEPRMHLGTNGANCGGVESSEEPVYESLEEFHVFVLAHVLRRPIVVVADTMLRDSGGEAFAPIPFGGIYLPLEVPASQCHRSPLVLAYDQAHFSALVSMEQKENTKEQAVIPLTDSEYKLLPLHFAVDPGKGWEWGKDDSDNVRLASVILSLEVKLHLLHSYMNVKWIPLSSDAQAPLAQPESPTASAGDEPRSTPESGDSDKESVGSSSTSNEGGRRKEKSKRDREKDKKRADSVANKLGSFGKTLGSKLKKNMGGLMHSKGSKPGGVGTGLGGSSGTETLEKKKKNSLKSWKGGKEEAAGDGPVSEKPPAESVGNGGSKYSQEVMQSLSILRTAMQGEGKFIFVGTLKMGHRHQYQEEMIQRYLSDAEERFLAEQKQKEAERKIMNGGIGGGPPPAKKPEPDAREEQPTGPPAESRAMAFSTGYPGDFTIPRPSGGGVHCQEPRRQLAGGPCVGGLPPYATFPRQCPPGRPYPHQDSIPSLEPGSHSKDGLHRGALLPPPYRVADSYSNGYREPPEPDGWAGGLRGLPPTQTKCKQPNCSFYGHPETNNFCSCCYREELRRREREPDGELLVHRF
Outline: as §1

PRPF8 = PRPF8 (UniProt Q6P2Q9)
Outline: as §1

PSMD7 = target: T3, PSMD7 (UniProt P51665)
T3 sequence (whole entry): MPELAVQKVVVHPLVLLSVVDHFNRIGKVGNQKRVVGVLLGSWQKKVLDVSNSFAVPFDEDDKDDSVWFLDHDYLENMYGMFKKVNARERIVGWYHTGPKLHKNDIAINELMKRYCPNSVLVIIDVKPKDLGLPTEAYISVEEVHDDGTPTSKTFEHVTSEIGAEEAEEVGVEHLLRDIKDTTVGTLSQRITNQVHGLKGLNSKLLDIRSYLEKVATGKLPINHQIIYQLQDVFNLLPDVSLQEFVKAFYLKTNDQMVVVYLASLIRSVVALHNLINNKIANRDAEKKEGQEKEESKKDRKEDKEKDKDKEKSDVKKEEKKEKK
Outline: as §1

UCHL1 = UCHL1 (UniProt P09936)
Outline: as §1

UCHL3 = target: T4, UCHL3 (UniProt P15374)
T4 sequence (whole entry): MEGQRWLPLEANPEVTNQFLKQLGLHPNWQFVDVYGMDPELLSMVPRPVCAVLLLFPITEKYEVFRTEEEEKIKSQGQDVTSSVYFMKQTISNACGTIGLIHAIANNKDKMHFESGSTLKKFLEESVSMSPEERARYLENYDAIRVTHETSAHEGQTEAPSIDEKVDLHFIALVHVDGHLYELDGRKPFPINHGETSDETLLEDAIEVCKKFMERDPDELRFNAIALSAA
Outline: as §1

UCHL5 = target: T5, UCHL5 (UniProt Q9Y5K5)
T5 sequence (whole entry): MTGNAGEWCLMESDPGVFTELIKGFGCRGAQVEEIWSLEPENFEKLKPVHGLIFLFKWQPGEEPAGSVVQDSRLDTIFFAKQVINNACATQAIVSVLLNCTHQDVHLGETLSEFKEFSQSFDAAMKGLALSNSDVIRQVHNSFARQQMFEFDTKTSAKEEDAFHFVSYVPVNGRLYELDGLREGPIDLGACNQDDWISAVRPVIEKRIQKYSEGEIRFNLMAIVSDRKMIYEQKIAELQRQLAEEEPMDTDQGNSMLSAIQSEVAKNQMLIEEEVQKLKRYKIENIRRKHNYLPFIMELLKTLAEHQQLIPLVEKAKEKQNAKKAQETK
Outline: as §1

USP10 = USP10 (UniProt Q14694)
Outline: as §1

USP15 = target: T6, USP15 (UniProt Q9Y4E8)
T6 sequence (whole entry): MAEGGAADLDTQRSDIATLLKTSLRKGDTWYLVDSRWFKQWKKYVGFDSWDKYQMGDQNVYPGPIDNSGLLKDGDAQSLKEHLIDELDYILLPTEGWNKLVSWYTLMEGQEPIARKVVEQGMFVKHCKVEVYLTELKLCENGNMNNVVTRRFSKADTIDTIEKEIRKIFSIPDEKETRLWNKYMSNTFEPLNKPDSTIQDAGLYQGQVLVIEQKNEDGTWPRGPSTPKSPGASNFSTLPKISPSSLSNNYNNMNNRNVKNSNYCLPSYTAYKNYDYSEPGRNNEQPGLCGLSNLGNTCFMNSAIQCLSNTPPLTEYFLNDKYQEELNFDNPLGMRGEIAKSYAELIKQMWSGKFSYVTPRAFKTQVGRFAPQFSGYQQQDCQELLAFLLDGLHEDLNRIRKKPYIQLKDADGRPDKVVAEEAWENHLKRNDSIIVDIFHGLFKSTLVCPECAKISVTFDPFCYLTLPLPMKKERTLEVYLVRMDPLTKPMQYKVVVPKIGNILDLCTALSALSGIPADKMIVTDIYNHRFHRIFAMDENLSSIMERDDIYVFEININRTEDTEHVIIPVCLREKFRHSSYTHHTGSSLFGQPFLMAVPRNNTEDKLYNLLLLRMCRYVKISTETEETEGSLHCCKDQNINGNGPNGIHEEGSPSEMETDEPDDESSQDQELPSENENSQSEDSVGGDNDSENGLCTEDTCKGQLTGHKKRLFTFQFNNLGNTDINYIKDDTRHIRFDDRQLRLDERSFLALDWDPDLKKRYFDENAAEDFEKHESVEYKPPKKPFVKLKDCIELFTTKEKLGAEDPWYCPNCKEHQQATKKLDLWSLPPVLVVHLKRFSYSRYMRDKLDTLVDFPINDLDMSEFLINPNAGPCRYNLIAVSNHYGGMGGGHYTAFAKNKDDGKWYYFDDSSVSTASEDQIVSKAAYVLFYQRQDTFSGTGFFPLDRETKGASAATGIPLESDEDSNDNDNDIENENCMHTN
Outline: as §1

Measured: log2 ratio of Biotin-Ahx-Ub-VS probe labelling

USP10, sequence (Q14694 whole entry): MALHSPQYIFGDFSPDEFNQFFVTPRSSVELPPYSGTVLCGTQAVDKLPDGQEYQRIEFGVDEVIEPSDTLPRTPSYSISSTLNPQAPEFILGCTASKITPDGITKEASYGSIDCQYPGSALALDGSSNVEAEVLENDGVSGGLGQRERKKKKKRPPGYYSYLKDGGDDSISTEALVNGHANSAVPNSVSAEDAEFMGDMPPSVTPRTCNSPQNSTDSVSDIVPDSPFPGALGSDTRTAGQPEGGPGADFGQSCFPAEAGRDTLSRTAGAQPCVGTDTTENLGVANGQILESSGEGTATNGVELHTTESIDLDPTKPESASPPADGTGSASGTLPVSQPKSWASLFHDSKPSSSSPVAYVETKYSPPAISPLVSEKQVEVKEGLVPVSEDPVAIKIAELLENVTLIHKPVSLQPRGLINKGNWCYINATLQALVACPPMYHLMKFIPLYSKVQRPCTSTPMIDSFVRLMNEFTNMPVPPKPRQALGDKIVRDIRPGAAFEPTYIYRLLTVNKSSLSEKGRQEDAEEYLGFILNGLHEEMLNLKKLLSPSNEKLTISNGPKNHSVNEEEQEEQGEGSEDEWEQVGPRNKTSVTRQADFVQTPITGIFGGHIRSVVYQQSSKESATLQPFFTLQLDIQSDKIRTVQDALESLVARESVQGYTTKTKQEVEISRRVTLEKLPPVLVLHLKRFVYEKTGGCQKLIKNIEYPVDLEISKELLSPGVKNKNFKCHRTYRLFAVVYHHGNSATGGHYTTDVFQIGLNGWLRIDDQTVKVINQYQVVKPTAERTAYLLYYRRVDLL
UCHL1, sequence (P09936 whole entry, looked up): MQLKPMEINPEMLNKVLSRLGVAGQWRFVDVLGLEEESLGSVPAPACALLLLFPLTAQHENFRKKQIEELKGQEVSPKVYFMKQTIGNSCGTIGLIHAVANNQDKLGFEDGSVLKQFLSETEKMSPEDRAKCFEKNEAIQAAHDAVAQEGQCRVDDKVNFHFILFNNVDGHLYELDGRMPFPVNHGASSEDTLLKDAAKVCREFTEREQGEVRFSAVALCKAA

O=C(CCl)N1CCC(c2ccn[nH]2)C1 (centres undefined)
inactive: OTUD6B -0.234 | OTUD7B -0.648 | PRPF8 -0.154 | PSMD7 -0.294 | UCHL1 -0.579 | UCHL3 -0.0683 | UCHL5 -0.213 | USP10 -0.079 | USP15 -0.555
